Results published in PubChem BioAssay (NCATS).
“And” between values parts separate entries of the source, which are not always exact repeats. Equal values may be shown once. A number with no mark means an inactive call. Results filed as inconclusive are left out. A call without a number means that no potency is given here. The source made the active and inactive calls. Unless noted, the call rests on the fitted dose curve; in most records, active means well fitted curve in the direction sought with a large enough effect; inconclusive means small, poorly fitted or top-dose-only effect, or another doubt; inactive means no such curve, though single readings can be large; an effect the other way counts as inactive or inconclusive.

Columns and labels:
[1] = molecular target: Beta-2 adrenergic receptor (Homo sapiens) (UniProt P07550); assay: qHTS validation assay of beta-arrestin-biased ligands of beta2-adrenergic receptor (AID 485366)
Outline: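 Tango cells (recombinant beta2-AR with recombinant beta-arrestin; recruitment releases tTA driving luciferase) were treated with compounds titrated up to 46 microM for 18 hr at 37 degrees C. Luminescence gave %Activity, and concentration-response curves were curve-classified.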

[2] = molecular target: ATP-dependent 6-phosphofructokinase (Trypanosoma brucei brucei) (UniProt O15648); assay: qHTS Validation Assay to Find Inhibitors of T. brucei phosphofructokinase (AID 485368); further: potency means the concentration at half of the fitted maximal effect
Chain of ATP-dependent 6-phosphofructokinase (Trypanosoma brucei brucei) (O15648 whole entry, looked up): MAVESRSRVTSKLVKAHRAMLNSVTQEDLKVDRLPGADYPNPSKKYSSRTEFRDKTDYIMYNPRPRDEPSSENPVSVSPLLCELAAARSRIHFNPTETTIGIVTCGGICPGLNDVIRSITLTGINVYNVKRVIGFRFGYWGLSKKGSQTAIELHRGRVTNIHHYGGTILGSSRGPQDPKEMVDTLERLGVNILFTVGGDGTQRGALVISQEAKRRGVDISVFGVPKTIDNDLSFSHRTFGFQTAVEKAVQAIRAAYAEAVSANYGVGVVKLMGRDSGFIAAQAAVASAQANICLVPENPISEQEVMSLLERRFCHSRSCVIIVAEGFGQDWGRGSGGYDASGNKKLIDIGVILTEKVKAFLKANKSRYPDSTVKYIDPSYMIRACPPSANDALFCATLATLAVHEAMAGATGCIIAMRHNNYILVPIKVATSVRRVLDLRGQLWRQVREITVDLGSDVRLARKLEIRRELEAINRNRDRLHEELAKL
Outline: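 Compounds (up to 57 uM, titration series) were pinned into substrate buffer, then 1.25 nM PFK added; after 45 min at room temperature, ADP product was quantified by ADP-Glo luminescence and concentration-response curves fitted.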

[3] = Quantitative high throughput screen for delayed death inhibitors of the malarial parasite plastid, 96 hour incubation (AID 488745); further: series mostly up to about 29 µM; nearly all actives have a fitted effect of over 70% in size
Outline: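 Luciferase-expressing P. falciparum in erythrocytes (2% hematocrit, 0.1% parasitemia) incubated with compound for 96 h at 37 C, 5% CO2, in RPMI 1640 with 0.5% Albumax. Growth inhibition read as decreased luminescence.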

[4] = Quantitative high throughput screen for delayed death inhibitors of the malarial parasite plastid, 48 hour incubation (AID 488752); further: nearly all actives have a fitted effect of over 65% in size
Outline: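 Erythrocytes infected with firefly luciferase-expressing P. falciparum (2% hematocrit, 0.1% parasitemia) cultured with compound for 48 h at 37 C, 5% CO2, in RPMI 1640/0.5% Albumax. Growth inhibition read as loss of luminescence.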

[5] = molecular target: Thioredoxin reductase 1, cytoplasmic (Rattus norvegicus) (UniProt O89049); assay: qHTS Assay for Substrates of Mammalian Selenoprotein Thioredoxin Reductase 1 (TrxR1) (AID 488772);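 further: NADPH fluorescence in the first read after selenite addition and not the 8 min delta; series mostly up to about 57 µM; a drop in NADPH fluorescence below the no-compound background marks a TrxR1 substrate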
Chain of Thioredoxin reductase 1, cytoplasmic (Rattus norvegicus) (O89049 whole entry, looked up): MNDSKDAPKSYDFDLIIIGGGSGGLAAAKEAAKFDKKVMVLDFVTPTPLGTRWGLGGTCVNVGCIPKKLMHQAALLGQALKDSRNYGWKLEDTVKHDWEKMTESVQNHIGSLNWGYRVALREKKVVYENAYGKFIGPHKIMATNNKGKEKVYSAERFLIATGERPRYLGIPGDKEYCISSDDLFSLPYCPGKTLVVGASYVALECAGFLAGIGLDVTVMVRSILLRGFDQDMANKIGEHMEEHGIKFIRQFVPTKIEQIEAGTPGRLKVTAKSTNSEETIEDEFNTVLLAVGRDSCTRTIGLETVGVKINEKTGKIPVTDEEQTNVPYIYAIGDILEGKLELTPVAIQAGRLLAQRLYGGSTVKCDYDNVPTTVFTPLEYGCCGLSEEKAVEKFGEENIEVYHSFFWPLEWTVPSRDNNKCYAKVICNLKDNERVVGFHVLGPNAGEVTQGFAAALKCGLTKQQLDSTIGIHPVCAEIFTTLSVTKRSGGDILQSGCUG
Outline: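 Quantitative HTS in Tris-HCl buffer at pH 7.5 with EDTA and Tween-20, using rat TrxR1, 400 uM NADPH and 400 uM selenite (final). A fall in initial NADPH fluorescence relative to background marked substrate behaviour.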

[6] = molecular target: Thioredoxin reductase 1, cytoplasmic (Rattus norvegicus) (UniProt O89049); assay: qHTS Assay for Inhibitors of Mammalian Selenoprotein Thioredoxin Reductase 1 (TrxR1) (AID 488773); conditions: Potency: inhibition;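 further: drop in NADPH fluorescence over an 8 min run after selenite addition; series mostly up to about 57 µM; nearly all actives have a fitted effect of over 40% in size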
Outline: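 Steps: enzyme (90 nM) plus NADPH (400 uM final), 5 min at ~22 deg C; compound added, 15 min; selenite (400 uM final) added; fluorescence followed for 8 min. Concentration-response curves derived from the normalized delta values.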

[7] = molecular target: Flap endonuclease 1 (Homo sapiens) (UniProt P39748); assay: qHTS Validation Assay for the Inhibitors of Human Flap endonuclease 1 (FEN1) (AID 488816); further: potency means the concentration at half of the fitted maximal effect
Chain of Flap endonuclease 1 (Homo sapiens) (P39748 whole entry, looked up): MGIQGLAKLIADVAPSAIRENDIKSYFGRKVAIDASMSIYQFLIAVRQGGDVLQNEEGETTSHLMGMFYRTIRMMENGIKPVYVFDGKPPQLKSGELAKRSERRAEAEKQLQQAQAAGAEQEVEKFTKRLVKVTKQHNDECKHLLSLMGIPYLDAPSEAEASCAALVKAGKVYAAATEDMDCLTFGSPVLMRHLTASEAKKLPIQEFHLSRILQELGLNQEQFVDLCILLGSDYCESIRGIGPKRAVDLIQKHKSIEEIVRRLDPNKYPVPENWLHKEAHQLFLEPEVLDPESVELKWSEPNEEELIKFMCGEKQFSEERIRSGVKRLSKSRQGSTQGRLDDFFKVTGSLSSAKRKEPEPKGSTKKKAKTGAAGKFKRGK
Outline: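 FEN1, dispensed as a 10 nM reagent, was preincubated with pin-transferred compounds for 15 min at room temperature before substrate was added (50 nM final). Plates were read at 0 and 15 min, and a four-parameter Hill equation was fitted to the concentration-response data.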

[8] = molecular target: M-phase phosphoprotein 8 (Homo sapiens) (UniProt Q99549); assay: qHTS Validation Assay for Inhibitors for MPP8 Chromodomain Interactions with Methylated Histone Tails (AID 488949); further: nearly all actives have a fitted effect of over 55% in size; further: potency means the concentration at half of the fitted maximal effect
Chain of M-phase phosphoprotein 8 (Homo sapiens) (Q99549 whole entry, looked up): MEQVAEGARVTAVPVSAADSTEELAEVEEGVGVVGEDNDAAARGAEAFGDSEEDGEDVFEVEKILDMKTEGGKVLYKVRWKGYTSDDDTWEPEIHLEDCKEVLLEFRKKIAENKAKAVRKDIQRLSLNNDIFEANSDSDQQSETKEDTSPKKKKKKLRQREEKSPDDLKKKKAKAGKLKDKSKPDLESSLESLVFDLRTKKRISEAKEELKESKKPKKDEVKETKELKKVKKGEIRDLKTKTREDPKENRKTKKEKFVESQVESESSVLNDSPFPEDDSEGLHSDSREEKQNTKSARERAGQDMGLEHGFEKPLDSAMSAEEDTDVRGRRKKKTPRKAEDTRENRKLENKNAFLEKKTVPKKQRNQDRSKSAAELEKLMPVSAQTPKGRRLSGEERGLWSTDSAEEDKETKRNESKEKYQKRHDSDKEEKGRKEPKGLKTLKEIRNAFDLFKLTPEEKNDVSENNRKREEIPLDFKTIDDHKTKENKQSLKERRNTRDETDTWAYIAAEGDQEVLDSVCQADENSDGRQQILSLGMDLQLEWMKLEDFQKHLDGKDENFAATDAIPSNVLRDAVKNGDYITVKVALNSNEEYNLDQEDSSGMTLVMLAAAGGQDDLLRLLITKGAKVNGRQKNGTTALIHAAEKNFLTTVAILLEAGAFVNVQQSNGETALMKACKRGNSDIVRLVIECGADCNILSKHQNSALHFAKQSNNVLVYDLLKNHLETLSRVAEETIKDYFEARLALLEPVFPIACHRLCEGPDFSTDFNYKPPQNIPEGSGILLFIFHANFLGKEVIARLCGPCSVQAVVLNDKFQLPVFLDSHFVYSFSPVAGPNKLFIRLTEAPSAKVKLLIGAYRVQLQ
Outline: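 AlphaScreen read-out: streptavidin donor and nickel chelate acceptor beads (final 10 ug/mL), 30 min in the dark at RT. Complex of 50 nM MPP8 and 50 nM b-H3(1-18)K9me3 peptide had been exposed to compounds for 30 min beforehand.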

[9] = molecular target: Chromobox protein homolog 1 (Homo sapiens) (UniProt P83916); assay: qHTS Validation Assay for Inhibitors of HP1-beta Chromodomain Interactions with Methylated Histone Tails (AID 488953); further: nearly all actives have a fitted effect of over 50% in size; further: potency means the concentration at half of the fitted maximal effect
Outline: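 HP1-beta (50 nM) preformed 30 min with biotinylated H3(1-18)K9me3 peptide (50 nM) in PBS pH 7.4, 0.01% Tween-20. Compounds added for 30 min at room temperature. Complex disruption read by AlphaScreen with streptavidin donor/nickel chelate acceptor beads (10 ug/mL each).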

[10] = molecular target: Methanococcus maripaludis chaperonin (MmCpn) (UniProt Q6LX38); assay: High-Throughput Screening for Modulators of Cytosolic Chaperonin Activity: MmCpn Primary Screen (AID 488978);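 further: 50 nM MmCpn enzyme hydrolysing 30 µM ATP at 37 °C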
Outline: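 ADP formation read by HTRF Transcreener, 665/590 nm emission after 320 nm excitation. Enzyme: archaeal chaperonin at 50 nM final; substrate ATP 30 uM final; 10 min, 37C, after 5 min compound preincubation at RT.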

[11] = molecular target: Transient receptor potential cation channel subfamily V member 1 (Homo sapiens) (UniProt Q8NER1); assay: HTS Assay for Compounds that Act as Enhancers of the Vanilloid Receptor 1 (AID 488979)
Chain of Transient receptor potential cation channel subfamily V member 1 (Homo sapiens) (Q8NER1 whole entry, looked up): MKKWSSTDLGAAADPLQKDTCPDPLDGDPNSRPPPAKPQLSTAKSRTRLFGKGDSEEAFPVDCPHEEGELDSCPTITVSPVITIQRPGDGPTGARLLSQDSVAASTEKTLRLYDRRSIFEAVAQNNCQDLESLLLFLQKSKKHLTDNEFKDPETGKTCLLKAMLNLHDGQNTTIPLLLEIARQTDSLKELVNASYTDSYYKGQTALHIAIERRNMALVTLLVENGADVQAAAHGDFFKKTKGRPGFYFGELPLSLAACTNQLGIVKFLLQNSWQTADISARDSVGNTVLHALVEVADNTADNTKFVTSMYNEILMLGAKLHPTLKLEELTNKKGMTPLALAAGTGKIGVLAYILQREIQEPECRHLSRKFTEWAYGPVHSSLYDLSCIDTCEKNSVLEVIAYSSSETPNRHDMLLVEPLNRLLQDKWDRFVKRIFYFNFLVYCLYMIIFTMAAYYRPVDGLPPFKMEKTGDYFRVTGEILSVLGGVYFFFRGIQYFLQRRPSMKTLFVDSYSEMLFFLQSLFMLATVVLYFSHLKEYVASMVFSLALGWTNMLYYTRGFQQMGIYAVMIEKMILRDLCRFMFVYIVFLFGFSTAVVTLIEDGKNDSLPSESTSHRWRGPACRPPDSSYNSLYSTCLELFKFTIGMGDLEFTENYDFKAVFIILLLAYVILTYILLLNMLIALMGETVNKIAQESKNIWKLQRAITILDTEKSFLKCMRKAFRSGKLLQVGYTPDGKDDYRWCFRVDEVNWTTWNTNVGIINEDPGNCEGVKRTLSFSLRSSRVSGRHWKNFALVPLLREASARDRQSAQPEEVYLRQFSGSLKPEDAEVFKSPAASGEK
Outline: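 TRPV1-expressing cells loaded with Fluo-8 calcium dye; compounds added and calcium influx read kinetically for 3 min (agonist phase), then capsaicin at EC20 added and read 2 min more for enhancement. Fluorescence ex 480/em 520 nm.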

[12] = molecular target: Thyrotropin receptor (Homo sapiens) (UniProt P16473); assay: qHTS Assay for Antagonists of the Thyroid Stimulating Hormone Receptor (AID 488980); further: series mostly up to about 58 µM
Outline: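 TSHR-HEK293 cells; 70 uM RO 20-1724 PDE inhibitor; compound + EC80 TSH (4 nM final); anti-cAMP cryptate antibody/cAMP-d2 in lysis buffer, 30 min RT; HTRF 665/620 nm read.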

[13] = molecular target: D(1A) dopamine receptor (Homo sapiens) (UniProt P21728); assay: HTS Assay for Allosteric Agonists of the Human D1 Dopamine Receptor: Primary Screen for Agonists (AID 488981)
Outline: (§1)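 Tetracycline-induced HEK293 T-REx cells force-coupled to calcium signalling were incubated overnight at 30 C and dye-loaded at room temperature. Calcium flux over 180 s after compound addition flagged agonists; a further 180 s read after EC20 dopamine flagged potentiators.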

[14] = molecular target: D(1A) dopamine receptor (Homo sapiens) (UniProt P21728); assay: HTS Assay for Allosteric Agonists of the Human D1 Dopamine Receptor: Primary Screen for Potentiators (AID 488982)
Outline: as §1

[15] = Validation screen for small molecules that induce genotoxicity in human embryonic kidney (HEK293T) cells expressing luciferase-tagged ELG1 (AID 493106)
Outline: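 HEK293T cells expressing luciferase-tagged ELG1, 2,000 cells/well, exposed to compound 16 hr at 37 °C, 5% CO2. Luciferase read after ONE-Glo, 30 min at room temperature; increased signal indicates genetic stress.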

[16] = molecular target: ATPase family AAA domain-containing protein 5 (Homo sapiens) (UniProt Q96QE3); assay: Validation screen for small molecules that inhibit ELG1-dependent DNA repair in human embryonic kidney (HEK293T) cells expressing luciferase-tagged ELG1 (AID 493107);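 further: cells co-treated with the DNA-damaging agent 5-fluorouridine alongside compound; series mostly up to about 46 µM; inhibitors lower the ELG1-luciferase luminescence signal; nearly all actives have a fitted effect of over 70% in size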
Chain of ATPase family AAA domain-containing protein 5 (Homo sapiens) (Q96QE3 whole entry, looked up, the tested form may be a part): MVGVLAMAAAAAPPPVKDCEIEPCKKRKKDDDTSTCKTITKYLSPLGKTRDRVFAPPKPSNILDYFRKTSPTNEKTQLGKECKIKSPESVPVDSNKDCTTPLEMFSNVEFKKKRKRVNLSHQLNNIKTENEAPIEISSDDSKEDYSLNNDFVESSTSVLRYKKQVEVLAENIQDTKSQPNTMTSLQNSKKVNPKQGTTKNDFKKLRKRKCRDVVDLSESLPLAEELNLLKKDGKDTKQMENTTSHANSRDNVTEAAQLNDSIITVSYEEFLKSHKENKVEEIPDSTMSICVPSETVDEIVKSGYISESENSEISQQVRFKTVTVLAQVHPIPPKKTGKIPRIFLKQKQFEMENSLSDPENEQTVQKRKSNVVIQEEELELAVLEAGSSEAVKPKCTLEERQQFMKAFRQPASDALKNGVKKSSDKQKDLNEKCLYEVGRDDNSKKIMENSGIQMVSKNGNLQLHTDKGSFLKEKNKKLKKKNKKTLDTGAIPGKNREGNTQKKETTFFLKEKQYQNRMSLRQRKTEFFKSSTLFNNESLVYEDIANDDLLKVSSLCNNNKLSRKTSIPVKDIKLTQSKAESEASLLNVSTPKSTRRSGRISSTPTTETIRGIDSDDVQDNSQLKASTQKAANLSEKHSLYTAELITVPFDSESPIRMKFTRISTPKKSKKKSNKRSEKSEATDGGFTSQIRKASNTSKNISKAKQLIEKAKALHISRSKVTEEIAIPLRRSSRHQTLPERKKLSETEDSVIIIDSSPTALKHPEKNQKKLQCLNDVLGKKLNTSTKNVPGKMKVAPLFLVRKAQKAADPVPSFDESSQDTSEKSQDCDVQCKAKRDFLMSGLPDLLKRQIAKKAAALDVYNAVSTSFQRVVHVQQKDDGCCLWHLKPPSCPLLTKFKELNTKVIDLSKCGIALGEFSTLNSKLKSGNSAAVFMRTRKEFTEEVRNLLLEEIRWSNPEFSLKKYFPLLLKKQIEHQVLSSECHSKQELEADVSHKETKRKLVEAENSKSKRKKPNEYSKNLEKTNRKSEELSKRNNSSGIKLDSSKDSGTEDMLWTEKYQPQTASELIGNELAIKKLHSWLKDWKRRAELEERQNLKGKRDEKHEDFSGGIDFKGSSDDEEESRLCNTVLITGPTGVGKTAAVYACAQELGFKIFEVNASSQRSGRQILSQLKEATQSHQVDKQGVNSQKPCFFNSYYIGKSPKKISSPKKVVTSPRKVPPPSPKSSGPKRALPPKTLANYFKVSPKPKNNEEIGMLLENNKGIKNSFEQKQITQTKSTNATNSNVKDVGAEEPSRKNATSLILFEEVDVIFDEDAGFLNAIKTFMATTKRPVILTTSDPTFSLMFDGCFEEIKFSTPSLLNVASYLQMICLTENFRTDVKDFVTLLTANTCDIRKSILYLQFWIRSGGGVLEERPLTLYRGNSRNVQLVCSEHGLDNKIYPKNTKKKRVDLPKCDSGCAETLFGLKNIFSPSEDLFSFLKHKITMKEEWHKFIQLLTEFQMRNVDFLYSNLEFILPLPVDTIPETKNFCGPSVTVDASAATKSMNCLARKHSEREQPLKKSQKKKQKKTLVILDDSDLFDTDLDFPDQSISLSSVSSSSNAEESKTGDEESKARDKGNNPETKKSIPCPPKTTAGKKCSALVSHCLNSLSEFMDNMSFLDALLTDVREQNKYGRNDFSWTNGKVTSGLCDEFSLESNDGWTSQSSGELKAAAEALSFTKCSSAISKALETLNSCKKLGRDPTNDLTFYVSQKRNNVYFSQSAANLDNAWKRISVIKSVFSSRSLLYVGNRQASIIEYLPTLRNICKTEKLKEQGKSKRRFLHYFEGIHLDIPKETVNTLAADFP
Outline: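 HEK293T cells expressing luciferase-tagged ELG1, 2,000 per well, treated with 5-fluorouridine plus compound for 16 h at 37 C. ONE-Glo luminescence after 30 min at room temperature reports ELG1 reporter level.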

[17] = molecular target: Thyrotropin-releasing hormone receptor (Homo sapiens) (UniProt P34981); assay: qHTS for Small Molecule Agonists and Allosteric Enhancers of Human TRH Receptor: Validation Screen for Agonists (AID 493127;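 active means calcium activation more than 3 SD above the typical response in the agonist read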); conditions: TRH receptor agonist cell assay; at 2 µM; hits give high values
Outline: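 TRHR cells loaded with fluo-8 calcium dye; FDSS kinetic fluorescence (Ex 480/Em 530) read at 1 s/cycle after 23 nL compound addition. Agonist-mode calcium response recorded before the 10 nM TRH (EC20) addition.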

[18] = molecular target: D(1A) dopamine receptor (Homo sapiens) (UniProt P21728); assay: HTS Assay for Allosteric Agonists of the Human D1 Dopamine Receptor: Primary Screen for Antagonists (AID 488983);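 further: calcium flux response to an EC80 dopamine challenge measured with no-wash dye; nearly all actives have a fitted effect of over 65% in size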
Outline: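 Tetracycline-induced HEK293 T-REx D1 line, force-coupled to calcium flux, read with no-wash calcium dye. Compound added after 10 s baseline, read 180 s for agonism, then EC80 dopamine added and read a further 180 s.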

Compound | outcome [1] | Potency [2] | Potency [3] | Potency [4] | outcome [5] | Potency [6] | Potency [7] | Potency [8] | Potency [9] | outcome [10] | outcome [11] | outcome [12] | Potency [13] | Potency [14] | Potency [15] | Potency [16] | activation [17] [%] | Potency [18]
N[C@H](C(=O)O)[C@H]1C[C@@H]1C(=O)O | inactive | inactive | inactive | inactive | inactive | inactive | inactive | inactive | inactive | inactive | inactive | inactive | inactive | inactive | inactive | inactive | 0.812 | –
C=CC1(C)CC(=O)C2(O)C(C)(O1)C(OC(C)=O)C(O)C1C(C)(C)CCC(O)C12C (configuration not stated) | inactive | inactive | inactive | inactive | inactive | inactive | inactive | inactive | inactive | inactive | inactive | inactive | inactive | inactive | – | inactive | – | inactive
O=C(O)C1=CC(=C(c2ccc(O)c(C(=O)O)c2)c2ccc(O)c(C(=O)O)c2)C=CC1=O | inactive | 60.1 nM (active) | inactive | inactive | inactive | inactive | 134 nM (active) | 178 nM (active) and 238 nM (active) | 199 nM (active) | inactive | inactive | inactive | inactive | inactive | – | – | 1 | inactive
COCc1nc2c([nH]1)c(=O)n(C)c(=O)n2CC(C)C | inactive | inactive | inactive | inactive | inactive | inactive | inactive | inactive | inactive | inactive | inactive | inactive | inactive | inactive | inactive | inactive | – | inactive
CC[N+](CC)(CC)CC(=O)Nc1c(C)cccc1C | inactive | inactive | inactive | inactive | inactive | inactive | inactive | inactive | inactive | inactive | inactive | inactive | inactive | inactive | – | inactive | 0.625 | inactive
N=S(=O)(O)Cc1noc2ccccc12 | inactive | inactive | inactive | inactive | inactive | inactive | inactive | inactive | inactive | inactive | – | inactive | inactive | inactive | inactive | inactive | – | inactive
CC(C)C[C@H](NC(=O)[C@H](O)[C@H](N)Cc1ccccc1)C(=O)O | inactive | inactive | inactive | inactive | inactive | inactive | inactive | inactive | inactive | inactive | inactive | inactive | inactive | inactive | – | inactive | -0.0625 | inactive
Cn1c(=O)c2[nH]c(-c3ccc(S(=O)(=O)O)cc3)nc2n(C)c1=O | inactive | inactive | inactive | inactive | inactive | inactive | inactive | inactive | inactive | inactive | inactive | inactive | inactive | – | inactive | inactive | 0.938 | –
